Screening data deposited in PubChem BioAssay by National Center for Advancing Translational Sciences (NCATS).
The sample as a whole holds a higher share of hits than the screen did.
Sfp inh: blocks B. subtilis Sfp PPTase activity; Q9F4F7; Biochemical Sfp PPTase activity, qHTS; Potency, µM, for the others: largest response in the series, negative = inhibition, most hits filed as inhibitors; 3.5% of 310,000 active; AID 1490;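 further: the enzyme is Sfp with the accession as filed and its product quenches rhodamine fluorescence; 0% = enzyme reaction without inhibitor and -100% = no enzyme wells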
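With Hepes-Na pH 7.6 buffer containing 10 mM MgCl2, Sfp (15 nM) modified BHQ-2-YbbR (12.5 uM) using rhodamine-CoA (5 uM). Two reads 30 minutes apart at 525/598 nm yielded each well's rate.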
Glioma ERSR ind: ER stress response induction in glioma. 0.02% of 420,000 active. U87-MG GRP78 promoter luciferase reporter, 16 h. Potency, µM, inactives show top-dose activation, hits mostly activators. AID 602332; further: series mostly up to about 76 µM; % of control where 0% means no effect; nearly all actives have a fitted effect of over 35% in size
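ERSR induction read as luciferase luminescence (Bright-Glo, 10 min at room temperature) in stably transfected human U87-MG glioma cells exposed to compounds for 16 h, using GRP78 as sensor.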
G9a inh: blocks human histone lysine methyltransferase G9a. G9a H3K9 monomethylation, AlphaScreen, 2 h. Potency, µM (highest dose often 102 µM), for the others: at the highest dose activity, negative = inhibition, usual class: inhibitors. 8.8% of 350,000 active. AID 504332; further: on the % scale 0 is the no-effect control and ±100 the full control effect; nearly all actives have a fitted effect of over 75% in size
Target sequence (Q96KQ7 913-1193 limits assumed): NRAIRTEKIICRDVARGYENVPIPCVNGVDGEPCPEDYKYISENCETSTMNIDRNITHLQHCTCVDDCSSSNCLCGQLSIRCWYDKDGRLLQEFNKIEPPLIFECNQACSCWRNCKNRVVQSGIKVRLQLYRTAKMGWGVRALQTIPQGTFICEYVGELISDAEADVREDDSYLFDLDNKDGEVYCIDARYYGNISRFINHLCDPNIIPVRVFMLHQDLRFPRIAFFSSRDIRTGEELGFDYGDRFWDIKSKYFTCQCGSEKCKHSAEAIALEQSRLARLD
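AlphaScreen read-out: biotin-H3K9 peptide (500 nM) methylation by 20 nM enzyme with 20 uM SAM, 2 h at room temperature after 15 min compound preincubation; anti-monomethyl H3K9 antibody plus donor/acceptor beads, 10 min dark.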
VDR inh: vitamin D3 receptor (human) inhibition; VDR-SRC2-3 peptide fluorescence polarization, 2 h; Potency, µM, without a hit: max response, negative = inhibition, most hits filed as inhibitors; 0.93% of 400,000 active; AID 504847; further: on the % scale 0 is the no-effect control and ±100 the full control effect
Target sequence (P11473 whole entry, looked up): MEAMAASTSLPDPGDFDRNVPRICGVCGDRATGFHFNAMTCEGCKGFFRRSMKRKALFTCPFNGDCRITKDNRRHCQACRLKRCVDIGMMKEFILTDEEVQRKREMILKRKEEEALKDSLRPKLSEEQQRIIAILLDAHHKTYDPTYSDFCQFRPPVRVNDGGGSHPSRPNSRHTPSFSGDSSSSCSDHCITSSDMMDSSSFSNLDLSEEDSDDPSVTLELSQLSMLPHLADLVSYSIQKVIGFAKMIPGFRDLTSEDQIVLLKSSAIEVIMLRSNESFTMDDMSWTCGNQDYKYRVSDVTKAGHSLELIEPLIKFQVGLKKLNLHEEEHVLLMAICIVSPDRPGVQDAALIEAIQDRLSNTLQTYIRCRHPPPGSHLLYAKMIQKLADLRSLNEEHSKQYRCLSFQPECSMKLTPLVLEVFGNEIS
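Compounds are added to VDR with labelled SRC2-3 coactivator peptide and held 2 h at room temperature. Inhibition of the VDR–peptide interaction is then read as a change in fluorescence polarization.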
ALOX12 inh: ALOX12 (human) lipoxygenase inhibition; purified 12hLO, xylenol orange hydroperoxide absorbance; Potency, µM (titrated, usually from 108 µM), inactives show at the top dose activity change, negative = inhibition, usual class: inhibitors; P18054; 1.1% of 580,000 active; further: on the % scale 0 is the no-effect control and ±100 the full control effect
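Hydroperoxide product was detected by ferrous iron/xylenol orange as the 573 to 405 nm absorbance ratio. Arachidonic acid at 40 uM (final) was turned over for 30 min at room temperature by 150 nM human 12hLO, pH 7.0 Hepes buffer, after 15 min compound preincubation.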
The depositor's hits bear a star; ! = repeats disagree; [ ] = another dose, or the depositor's remark. The call rests on the fitted dose curve; in most records, active means well fitted curve in the direction sought with a large enough effect; inconclusive means small, poorly fitted or top-dose-only effect, or another doubt; inactive means no such curve, though single readings can be large; an effect the other way counts as inactive or inconclusive. Potency means the concentration at half of the fitted maximal effect.

What do the screens show for `COc1ccccc1CCNCc1cc2c(cc1[N+](=O)[O-])OCO2`?
Sfp inh: -16.5%; Glioma ERSR ind: 2.3%; G9a inh: 25.1µM*; VDR inh: 16.7%; ALOX12 inh: inconclusive

How did COc1cccc([C@H]2CN(C(=O)Cc3cnc[nH]3)[C@@H]3C4CCN(CC4)[C@H]23)c1 do in these assays?
ALOX12 inh: 1.3%

Results for O=C(Cc1c(Cl)cccc1Cl)N1CCN(Cc2ccccc2)CC1 ?
Sfp inh: -1.5%; Glioma ERSR ind: -3.9%; G9a inh: 4.6%; VDR inh: inconclusive; ALOX12 inh: -55.6%

Results for Cc1ccccc1C(=O)NNC(=S)NC(=O)COc1ccccc1 ?
Sfp inh: inconclusive; Glioma ERSR ind: 10.8%; G9a inh: 0.562µM*; VDR inh: inconclusive; ALOX12 inh: 3.55µM*

Results for COc1ccc(Br)cc1CNCCc1ccc2c(c1)OCO2 ?
Glioma ERSR ind: -3.8%; VDR inh: 1.7%; ALOX12 inh: inconclusive

What do the screens show for `Nc1ccc2c(c1)Cc1cc([N+](=O)[O-])ccc1-2`?
Sfp inh: 13.0%; Glioma ERSR ind: 8.4%; G9a inh: 50.1µM*; VDR inh: 1.4%; ALOX12 inh: -1.2%

How did CN1C(CC(=O)c2ccccc2)CCCC1CC(O)c1ccccc1 (stereo not drawn) do in these assays?
Sfp inh: 7.0%; Glioma ERSR ind: -5.9%; G9a inh: -2.0%[2.33 µM]; VDR inh: 89.1µM*!; ALOX12 inh: -5.2%

How did C[N+]1(CC(O)c2ccccc2)CCCCCC1 (stereo not drawn) do in these assays?
Sfp inh: 13.0%; Glioma ERSR ind: -4.1%; G9a inh: 50.1µM*; VDR inh: 2.2%; ALOX12 inh: inconclusive

Results for COc1ccc(CNc2oc(-c3cccc4ccccc34)nc2P(=O)(OC)OC)cc1 ?
Sfp inh: 50.1µM*; Glioma ERSR ind: -3.7%; G9a inh: -0.2%; VDR inh: inconclusive; ALOX12 inh: -25.1%

What do the screens show for `O=Cc1ccc(O)c(O)c1`?
Sfp inh: 31.6µM*; Glioma ERSR ind: -3.2%; G9a inh: inconclusive; VDR inh: 10.7%; ALOX12 inh: inconclusive

How did O=C1CC(=O)N(c2ccc3c(c2)OCO3)C(=O)N1 do in these assays?
Sfp inh: -12.5%; Glioma ERSR ind: -6.3%; G9a inh: inconclusive; VDR inh: -3.1%; ALOX12 inh: -26.4%

How did COc1ccc(CNCC(=O)N2CCC3(CC2)OCCO3)cc1 do in these assays?
Sfp inh: -11.6%; Glioma ERSR ind: -6.2%; G9a inh: 22.4µM*; VDR inh: -1.5%; ALOX12 inh: -15.8%

How did O=C(COc1ccccc1)N1CCN(CC2CC3C=CC2C3)CC1 (stereo not drawn) do in these assays?
Sfp inh: -24.0%; Glioma ERSR ind: -5.0%; G9a inh: 8.91µM*; VDR inh: -3.8%; ALOX12 inh: inconclusive

Results for COc1ccc(NC(=O)N2[C@H]3CC[C@@H]2c2cnc(-c4ccc(F)cc4)nc2C3)c(OC)c1 ?
ALOX12 inh: 7.0%

How did Cc1ccc(/C=C2\C(=O)NC(=S)N(c3ccc(F)cc3)C2=O)s1 do in these assays?
Sfp inh: -2.7%; Glioma ERSR ind: inconclusive; G9a inh: 6.31µM*; VDR inh: 35.5µM*; ALOX12 inh: inconclusive

What do the screens show for `c1ccc2ccccc2c1`?
Sfp inh: inconclusive; Glioma ERSR ind: -2.7%; G9a inh: -0.6%[0.501 µM]; VDR inh: 3.5%; ALOX12 inh: -2.1%

How did CSC(=Nc1ccccc1)c1c(O)n(C)c(=O)n(C)c1=O do in these assays?
Sfp inh: 56.2µM*; Glioma ERSR ind: -3.7%; G9a inh: inconclusive; VDR inh: -3.6%; ALOX12 inh: -24.3%

How did COc1ccc(C2SCC(=O)Nc3c2c(C)nn3-c2ccccc2)cc1 (stereo not drawn) do in these assays?
Sfp inh: 3.4%; Glioma ERSR ind: -8.0%; G9a inh: 20.8%[12.7 µM]; VDR inh: -12.5%; ALOX12 inh: 19.7%

Results for CC(=O)c1c(O)n(-c2cccc(Cl)c2)c(=O)[nH]c1=O (tested in a mixture with another compound) ?
Sfp inh: -6.5%; Glioma ERSR ind: -3.9%; G9a inh: 50.1µM*; VDR inh: 0.3%; ALOX12 inh: inconclusive

How did Cc1ccc2[nH]c3c(c2c1)CN(C(=O)CN1C[C@H]2C[C@@H](C1)c1cccc(=O)n1C2)CC3 do in these assays?
Sfp inh: 7.6%; Glioma ERSR ind: -1.5%; G9a inh: 50.1µM*; VDR inh: -0.1%; ALOX12 inh: -12.4%

What do the screens show for `Cn1cccc1CN1CCCC2(CC(c3cccnc3)=NO2)C1` (stereo not drawn)?
ALOX12 inh: 2.9%[6.33 µM]

How did CN1C(=O)/C(=C/c2cccn2-c2ccc3ccccc3c2)C(=O)NC1=S do in these assays?
Sfp inh: 56.2µM*; Glioma ERSR ind: -0.5%; G9a inh: inconclusive; VDR inh: 44.7µM*; ALOX12 inh: inconclusive

How did O=C1NC(=O)[C@]2(Cc3ccccc3N3CCN(c4ccccc4)CC32)C(=O)N1Cc1ccccc1 (stereo partly drawn) do in these assays?
Sfp inh: -19.6%; Glioma ERSR ind: 3.8%; G9a inh: 5.01µM*; VDR inh: inconclusive; ALOX12 inh: 15.8µM*

What do the screens show for `CCC1(C)OC(c2ccccc2)=C/C(=C/C=C2C(=O)NC(=O)NC2=O)O1` (stereo not drawn)?
Sfp inh: -15.3%; Glioma ERSR ind: -2.1%; G9a inh: 50.1µM*; VDR inh: -15.3%; ALOX12 inh: 2.4%

Results for c1ccc2c(c1)-c1cccc3cccc-2c13 ?
Glioma ERSR ind: -0.5%; G9a inh: 52.3%[12.7 µM]; VDR inh: -9.2%; ALOX12 inh: 1.9%

What do the screens show for `CCOc1cccc(OCC)c2c(C)[n+](CC3CCCO3)c(C)c1-2` (stereo not drawn)?
Sfp inh: 56.2µM*; Glioma ERSR ind: 1.6%; G9a inh: inconclusive; VDR inh: -28.7%

Results for O=C(c1ccc(CNS(=O)(=O)c2ccccc2)cc1)N1CCC2(CC1)OCCO2 ?
Sfp inh: -14.8%; Glioma ERSR ind: 1.6%; G9a inh: 35.5µM*; VDR inh: -21.4%; ALOX12 inh: -19.0%

What do the screens show for `Clc1ccc2[nH]c3c(c2c1)CCNC3`?
Sfp inh: 2.9%; Glioma ERSR ind: -3.0%; G9a inh: 79.4µM*; VDR inh: 8.8%; ALOX12 inh: -9.9%

How did Brc1c(Br)c(Br)c2n[nH]nc2c1Br do in these assays?
Sfp inh: 16.7%; Glioma ERSR ind: -3.7%; G9a inh: 18.8%[59 µM]; VDR inh: 44.7µM*; ALOX12 inh: 0.0%

Results for Nc1ccc(Oc2cccc(Oc3ccc(N)cc3)c2)cc1 ?
Sfp inh: 12.1%; Glioma ERSR ind: -13.1%; G9a inh: 44.7µM*; VDR inh: 0.2%; ALOX12 inh: -15.7%

How did Cc1ccc(-n2nc(C)c3c2NC(=O)CSC3c2ccc3c(c2)OCO3)cc1 (stereo not drawn) do in these assays?
Sfp inh: 56.2µM*; Glioma ERSR ind: -1.1%; G9a inh: inconclusive; VDR inh: inconclusive; ALOX12 inh: inconclusive

What do the screens show for `On1ccccc1=S`?
Glioma ERSR ind: -1.0%; G9a inh: 1.12µM*; VDR inh: 22.4µM*; ALOX12 inh: -4.9%

What do the screens show for `COc1ccccc1N1C(=O)NC(=O)C(CCc2ccncc2)(CCc2ccncc2)C1=O`?
Sfp inh: -7.7%; Glioma ERSR ind: -2.6%; G9a inh: 9.2%[59 µM]; VDR inh: 3.9%; ALOX12 inh: -8.8%

How did Cc1nnc(C(C)N2CCN(C(=O)Cc3ccccc3C)CC2)o1 (stereo not drawn) do in these assays?
ALOX12 inh: 19.0%

How did CCC(C)N1C(=O)NC(=O)C2(Cc3c(ccc4ccccc34)N(C)C2)C1=O (stereo not drawn) do in these assays?
Sfp inh: -4.5%; Glioma ERSR ind: -6.2%; G9a inh: 1.78µM*; VDR inh: -5.3%; ALOX12 inh: inconclusive
